# Screening results (PubChem BioAssay)
# IDH1 R132H inh: qHTS for Inhibitors of mutant isocitrate dehydrogenase 1 (IDH1): qHTS. IDH1-R132H enzyme, NADPH consumption, diaphorase/resazurin fluorescence. Potency, µM (doses to about 76.6 µM), inactives show at the highest dose activity change, negative = inhibition, most hits filed as inhibitors. 390,000 compounds, 0.093% hits. AID 602179, 2012. Isocitrate dehydrogenase [NADP] cytoplasmic (Homo sapiens), O75874; further: potency means the concentration at half of the fitted maximal effect; on the % scale 0 is the no-effect control and ±100 the full control effect; nearly all actives have a fitted effect of over 65% in size
#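 IDH1-R132H (0.5 ug/mL) preincubated 30 min with compound, then NADPH (0.016 mM) and alpha-KG (2 mM) added; 80 min at RT, pH 7.5. Remaining NADPH coupled via diaphorase/resazurin to fluorescence (540/590 nm); concentration-response curves normalized to no-enzyme control.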
# ASM inhibitor: Inhibitors of Secretory Acid Sphingomyelinase (S-ASM): qHTS. Sphingomyelin phosphodiesterase (Homo sapiens), P17405. placental ASM, HMU-PC fluorogenic substrate, 60 min. Potency, µM (doses to about 57.5 µM), for inactives: at the top dose activity change, negative = inhibition, actives largely listed as inhibitors. 340,000 compounds, 0.006% hits; further: potency means the concentration at half of the fitted maximal effect
# Target sequence (P17405 47-631 limits assumed): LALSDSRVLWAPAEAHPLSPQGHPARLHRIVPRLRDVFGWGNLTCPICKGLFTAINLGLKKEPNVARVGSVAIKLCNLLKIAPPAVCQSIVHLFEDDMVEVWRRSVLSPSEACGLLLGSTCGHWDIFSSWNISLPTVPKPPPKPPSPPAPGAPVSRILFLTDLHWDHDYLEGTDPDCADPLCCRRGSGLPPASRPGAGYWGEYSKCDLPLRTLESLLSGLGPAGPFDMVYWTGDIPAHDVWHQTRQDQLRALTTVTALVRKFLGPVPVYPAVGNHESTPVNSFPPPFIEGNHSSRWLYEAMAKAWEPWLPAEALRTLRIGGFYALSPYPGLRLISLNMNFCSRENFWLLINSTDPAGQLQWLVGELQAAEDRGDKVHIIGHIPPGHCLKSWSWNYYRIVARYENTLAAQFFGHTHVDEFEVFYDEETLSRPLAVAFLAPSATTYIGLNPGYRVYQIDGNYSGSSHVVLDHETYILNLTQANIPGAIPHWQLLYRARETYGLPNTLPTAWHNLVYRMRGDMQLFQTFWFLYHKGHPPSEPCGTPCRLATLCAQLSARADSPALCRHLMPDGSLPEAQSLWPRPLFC
#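 Fluorogenic HMU-PC substrate (9 uM final) is turned over by placental ASM in 60 min at 37 C after a 10 min compound preincubation. Reaction ended by alkaline stop (pH 10), with fluorescence read at 386/447 nm.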
# KCNH2 WT inh: qHTS for Inhibitors of KCHN2 3.1: Wildtype qHTS. Voltage-gated inwardly rectifying potassium channel KCNH2 (Homo sapiens), Q12809. 340,000 compounds, 0.37% hits. activity change, % at 1.84 µM. U2OS, BacMam KCNH2, thallium flux FluxOr; active compounds read low;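 active means maximum activity change below -70%; inconclusive means maximum activity change between -70% and -50%; inactive means maximum activity change above -50%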; further: on the % scale 0 is the no-effect control and ±100 the full control effect
#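 U2OS cells were transduced with wild-type KCNH2 virus (2.03 x 10^8 / mL) for 4 h at room temperature, then cultured overnight at 37 C. Thallium flux was read with FluxOr dye. Rate constants were normalized to DMSO controls.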
# KCNH2 3.1 inh: qHTS for Inhibitors of KCHN2 3.1: Mutant qHTS; Potassium voltage-gated channel subfamily H member 2, brain isoform KCNH2 3.1 (human); U2OS KCNH2 3.1, thallium flux FluxOr; active compounds read low; activity change, % (tested at about 1.8 µM); 340,000 compounds, 0.95% hits; AID 720553, 2013;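 active means maximum activity change below -70%; inconclusive means maximum activity change from -70% to -50%; inactive means maximum activity change above -50%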;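 further: thallium influx rate constant from kinetic fluorescence after stimulation buffer; on the % scale 0 is the no-effect control and ±100 the full control effect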
#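 Channel expression came from 3.1 mutant virus (1.77 x 10^8 /mL) applied to suspended U2OS cells for 4 h. Flux was tracked with FluxOr dye plus Red40 quencher, and kinetic rate constants normalized to controls.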
# Anesthetic bind: qHTS Assay for Identification of Novel General Anesthetics; Ferritin light chain (Equus caballus), P02791; apoferritin/1-aminoanthracene competitive binding, fluorescence; Potency, µM (top dose mostly 77.5 µM), for the others: at the top dose activity change, negative = displacement, actives largely listed as inhibitors; 350,000 compounds, 0.074% hits; further: potency means the concentration at half of the fitted maximal effect; on the % scale 0 is the no-effect control and ±100 the full control effect; nearly all actives have a fitted effect of over 20% in size
#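 10 uM apoferritin + 50% sat. 1-AMA, PBS; cpd 10 min RT; Ex380/Em535 endpoint; normalized to free probe vs complex; 4-param Hill fit; propofol titration as pos. ctrl.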
# * = called active by the depositor; ? = inconclusive; nt = not tested or not shown; [ ] = another dose, or the depositor's remark. Hits are enriched below; roughly 1.2% of the tested compounds scored in any of these assays. Unless noted, the call rests on the fitted dose curve; in most records, active means well fitted inhibition curve with a large enough effect; inconclusive means small, poorly fitted or top-dose-only effect; inactive means no such curve, though single readings can be large or run the other way.
SMILES,IDH1 R132H inh,ASM inhibitor,KCNH2 WT inh,KCNH2 3.1 inh,Anesthetic bind
CCOc1ccccc1-c1c2cc(O)c(=O)cc-2oc2cc(O)c(O)cc12,13µM*,-5%,-14,0,2%
CCn1nc(C)c2c(-c3ccccc3)cc(=O)n(C(C)C(=O)NCc3ccc(C)cc3)c21 (centres undefined),18%,nt,nt,nt,52%
CCc1ccc2nc(NC(=O)Cn3cnc4ccccc4c3=O)sc2c1,-6%,0%,1,-4,-3%
S=C(NCCc1ccccc1)N1CCN(C23CC4CC(CC(C4)C2)C3)CC1,13%,3%,-6,-88*,-12%
COc1ccc(-c2cc(C3CCN(Cc4cccc(C(F)(F)F)c4)CC3)[nH]n2)cc1,-5%,-6%,47,nt,-11%
COC(=O)c1ccc(CSc2nnc(CS(=O)Cc3ccc(Br)cc3)n2-c2ccccc2)cc1 (centres undefined),5%,-7%,-2,-9,-9%
O=C(CC1N=C2c3ccccc3N=C(SCc3ccccc3Cl)N2C1=O)NCc1cccs1 (centres undefined),-19%,nt,nt,nt,-22%
Cc1ccc(-c2nc(CS(=O)CC(=O)NC3CC3)c(C)o2)cc1 (centres undefined),0%,-15%,-5,13,-5%
COc1ccc(C2c3c(n(C)c4ccccc34)C(=O)N2CC(=O)Nc2cc(Cl)ccc2C)cc1 (centres undefined),24%,nt,nt,nt,-20%
CCOC(=O)C1(CCOc2ccccc2)CCN(Cc2cccn2-c2ncccn2)CC1,-4%,1%,-90*,-101*,-11%
CCC(C)(C)C(=O)Nc1cc([N+](=O)[O-])ccc1F,-7%,0%,-250*,-176*,?
Cc1nn(CCC(=O)NC(C)C)c(=O)c2nn(-c3ccccc3)c(C)c12,-16%,nt,nt,nt,-8%
CCN(CC)CCCCn1c(-c2ccccc2)nc2c(NCc3ccccc3)nc(C)nc21,nt,nt,nt,nt,-7%
CCCOc1ccccc1C1Oc2nc(SC)nnc2-c2ccccc2N1C(C)=O (centres undefined),-3%,nt,nt,nt,-8%
O=c1cc(-c2cccc(F)c2)[nH]c2ccccc12,10%,-1%,2,-71*,4%[163 µM]
CC(=O)c1cccc(-n2c(=O)c3c4c(sc3n(Cc3cccc(C)c3)c2=O)CN(C(C)=O)CC4)c1,?,nt,nt,nt,-12%
COc1ccc(Nc2cnn(-c3nc4ccccc4s3)c(=O)c2Cl)cc1,2%,-8%,-6,-11,-1%
CCCCCCC(=O)Nc1c2c(nc3ccccc13)N(C)CC2,-3%,196%,-101*,-95*,93%
COc1ccc([C@@H]2[C@@H]3C(=O)N(C(C)(C)C)C(=O)[C@@H]3[C@]3(Cc4ccccc4)C(=O)N(c4cccc(F)c4)C(=O)N23)cc1,7%,0%,5,-74*,nt
O=C(NCCN1CCN(c2ccccc2F)CC1)c1cccn2c(=O)c3ccccc3nc12,1%,29%,-14,-79*,-14%
O=C(/C=C/c1ccccc1)CC(=O)c1ccccc1,24%,13%,2,-86*,nt
NC(=O)Cn1nnc(-c2ccc(CN3CCCCC3)cc2)n1,-6%,4%,-6,-82*,-2%
N#C/C(=C\c1ccccc1C(F)(F)F)C(=O)Nc1ccccc1,2%,-3%,1,-177*,2%
CCCn1c(-c2ccc(F)cc2)nc2c(NCCCN(CCO)CCO)nc(C)nc21,nt,nt,nt,nt,-1%
CCOCCCNC(=O)C(c1ccc(Cl)cc1)N(Cc1ccc2c(c1)OCO2)C(=O)c1ccc(NC(C)=O)cc1 (centres undefined),9%,nt,nt,nt,-19%
SMILES,IDH1 R132H inh,ASM inhibitor,KCNH2 WT inh,KCNH2 3.1 inh,Anesthetic bind
N[C@@]1(C(=O)O)CN[C@@H](C(=O)O)C1,nt,nt,nt,nt,-9%
COc1ccc(-n2c(-c3ccc(C)cc3)cc3c2CC(C)(C)CC3=O)c(OC)c1,0%,nt,nt,nt,-4%
CCC(=O)c1ccc(OCC(=O)NC2CCCC2)cc1,3%,2%,3,0,nt
CC(C)/C=C1\CC/C(=C\c2ccc(N(C)C)cc2)C1=O,3%,0%,-34,-79*,-2%
O=C(CSc1ccccc1Cl)c1ccco1,2%,0%,-15,-9,25µM*
Cc1oc(-c2ccc(Cl)cc2)nc1CN1CCC(C(=O)NCc2ccco2)CC1,4%,6%,18,-71*,-15%
Cc1c(OC(C)C(=O)O)ccc2c(-c3ccccc3)cc(=O)oc12 (centres undefined),-3%,9%,-35,3,1%
CN(C)c1ccc(/C=C2/C[N+](C)(C)C/C(=C/c3ccc(N(C)C)cc3)C2=O)cc1,14%,?,45,nt,nt
O=[N+]([O-])c1cc(C(F)(F)F)ccc1NCCCCNS(=O)(=O)c1ccc(Cl)cc1,9%,-27%,-8,-103*,-21%
C[C@H](N)C(=O)NCC(=O)N[C@H]1CSSC[C@@H](C(=O)O)NC(=O)[C@H](CO)NC(=O)[C@H]([C@@H](C)O)NC(=O)[C@H](Cc2ccccc2)NC(=O)[C@H]([C@@H](C)O)NC(=O)[C@H](CCCCN)NC(=O)[C@@H](Cc2c[nH]c3ccccc23)NC(=O)[C@H](Cc2ccccc2)NC(=O)[C@H](Cc2ccccc2)NC(=O)[C@H](CC(N)=O)NC(=O)[C@H](CCCCN)NC1=O,nt,nt,nt,nt,1%
CC1(C)CCC(=O)N2CC[C@H]3C[C@H](OC(=O)Nc4ccc5c(c4)OCO5)C[C@@H]1[C@H]32,5%,4%,-10,-135*,-4%
Cn1c(=O)n(C)c2cc(NS(=O)(=O)c3ccc(F)cc3)c(NCc3ccccc3)cc21,9%,nt,nt,nt,-5%
CC1CCC(CN2C(Nc3ccccc3)=NC[C@@H]2Cc2ccccc2)CC1 (some centres undefined),-6%,-5%,8,-91*,nt
Cc1ccc(N(C(=O)Cc2cccs2)C(C(=O)NC2CCCC2)c2ccncc2)cc1 (centres undefined),-12%,-1%,-7,21,-6%
